A selection: hits, their analogues and other compounds. The true share with any hit is near 2.9%.
DRD3 agonist: agonists of human D3 dopamine receptor. D3R DiscoveRx beta-arrestin cells, luminescence, 90 min. 0.58% of 410,000 active. max activation, %. P35462; in the data active means max activation above about 30%; further: 0% is about no effect
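Cells at 1500/well, incubated overnight, then treated with pinned compounds (dopamine as control) for 90 min at 37 degrees C. DiscoveRx reagent added for 30 - 60 minutes at room temperature; luminescence read.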
TSG101-PTAP inh: blocks PTAP/TSG101 interaction to inhibit HIV-1 budding. Fluorescence polarization, FITC-PTAP peptide / Tsg101 binding. 340,000 tested, under 10 active. Potency, µM (top dose mostly 115 µM), for inactives: at the top dose activity change, negative = inhibition, usual class: inhibitors; active means well fitted inhibition curve with a large enough effect in the main read-out, with a control signal flat, not every such curve was filed as active; inconclusive means small, poorly fitted or top-dose-only effect, or effect the other way, or a change in a side signal; inactive means no such curve, though single readings can be large or run the other way; further: potency means the concentration at half of the fitted maximal effect; % of control where 0% means no effect
Target sequence (Q99816 whole entry, looked up): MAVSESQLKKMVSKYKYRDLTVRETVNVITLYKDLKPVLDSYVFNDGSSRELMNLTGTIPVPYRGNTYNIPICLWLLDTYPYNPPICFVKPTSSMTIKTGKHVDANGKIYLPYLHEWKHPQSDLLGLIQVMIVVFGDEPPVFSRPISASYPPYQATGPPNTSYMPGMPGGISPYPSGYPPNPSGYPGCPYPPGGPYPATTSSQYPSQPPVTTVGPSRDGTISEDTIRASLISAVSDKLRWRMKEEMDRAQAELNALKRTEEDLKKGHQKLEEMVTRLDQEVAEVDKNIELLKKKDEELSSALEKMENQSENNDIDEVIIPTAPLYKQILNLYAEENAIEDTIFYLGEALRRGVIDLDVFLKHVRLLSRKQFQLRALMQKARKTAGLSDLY
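Steps: Tsg101 binding domain dispensed (10 uM final), compounds pinned in DMSO, FITC-labeled PTAP-motif peptide added (50 nM final); after 20 min binding at room temperature, polarization measured.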
Rango-impB inh: inhibitors of Rango-importin beta complex formation. Rango CFP/YFP FRET sensor + importin beta, 45 min. Q14974. 0.031% of 340,000 active. Potency, µM (top dose mostly 92.2 µM), inactives show at the highest dose inhibition of complex formation. AID 540263;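 further: potency means the concentration at half of the fitted maximal effect; 0% = DMSO wells and 100% = buffer wells lacking importin beta; nearly all actives have a fitted effect of over 15% in size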
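FRET biosensor (snurportin 1 IBB flanked by EYFP and cerulean), 50 nM, with compound 5 min, then 0.125 microM importin beta in PBS, 1 mM DTT, 0.02% Tween-20, 0.1% BSA. CFP/YFP ratio read after 45 min at room temperature; pre-read flags interference.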
Rango release inh: inhibitors of RanGTP-induced Rango-importin beta complex dissociation. AID 540253. 0.071% of 340,000 active. Biochemical FRET Rango-importin beta, RanGTP-induced dissociation. Potency, µM (highest dose often 46.1 µM), for inactives: at the highest dose activity change, negative = inhibition; further: potency means the concentration at half of the fitted maximal effect; % of control where 0% means no effect; nearly all actives have a fitted effect of over 45% in size
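Rango (0.1 uM)–importin beta (0.25 uM) complex; RanGTP-RCC1 trigger; 45 min RT; CFP/YFP FRET read.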
D3 antag: antagonists of human D3 dopamine receptor. 2.5% of 360,000 active. max response, negative = inhibition, %. D3R cells, DiscoveRx beta-arrestin luminescence, antagonist mode; active compounds read low. AID 652054; in the data active means max response below about -50%; inconclusive means no clear call, values can overlap the other calls; further: on the % scale 0 is the no-effect control and ±100 the full control effect
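Cells plated overnight at 1500 cells/well, then exposed to library compounds with dopamine controls for 90 minutes at 37 degrees C. DiscoveRx reagent added for 30–60 minutes at room temperature; luminescence read, quantitative HTS format.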
Mm-Cpn inhibitor: M. maripaludis TRiC chaperonin inhibition. purified Mm-Cpn ATPase, ADP Transcreener TR-FRET. Potency, µM (top dose mostly 76.9 µM), for the others: at the top dose activity, negative = inhibition, usual class: inhibitors. 0.031% of 330,000 active. AID 504842; active means well fitted inhibition curve with a large enough effect; inconclusive means small, poorly fitted or top-dose-only effect; further: potency means the concentration at half of the fitted maximal effect; on the % scale 0 is the no-effect control and ±100 the full control effect; nearly all actives have a fitted effect of over 80% in size
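Compound-treated chaperonin, 25 nM final, turns over 10 uM ATP at 37°C for 30 min following a 10 min preincubation; ADP generated competes with ADP-d2 for Eu-cryptate antibody, lowering FRET.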
An asterisk follows results filed as active; u = inconclusive; x = not tested or not shown; ! = a repeat was not active; [ ] = remark or other dose. Unless noted, the call rests on the fitted dose curve.

SMILES	DRD3 agonist	TSG101-PTAP inh	Rango-impB inh	Rango release inh	D3 antag	Mm-Cpn inhibitor
O=C1NC2=C(C(=O)CCC2)C(c2ccc(OC(F)F)cc2)N1 (stereo not given)	-14	0%	-2%	-7%	-22	-4%
COC(=O)c1ccc(-n2ccnc2)cc1	1	-3%	0%	12%	-4	-2%
Cc1cccc(C2=NN(c3ccccc3)[C@H](CO)[C@H]2c2ccccc2)c1	42*	1%	u	u	14	-13%
Cc1oc(=O)c(NC(=O)c2ccc(Cl)cc2)cc1C(=O)c1ccccc1	-8	-1%	2%	25%	-80*	-8%
Cc1ccc(CN2CCN(c3ncccn3)CC2)o1	-8	-4%	0%	-7%	-54*	3%
Cc1c(NC(=O)c2ccc(-c3ccc(F)cc3)o2)cccc1-c1nc2ncccc2o1	-16	x	x	x	x	x
CCCN(Cc1nnc(-c2cccs2)o1)C(=O)CN1C(=O)NC2(CCCCC2)C1=O	-5	0%	4%	0%	8	-2%
O=C(NC[C@@H]1CCCO1)c1cccc2c1C(=O)c1ccc(N3CCOCC3)cc1S2(=O)=O	27	0%	u	-8%	72	1%
Cc1c(CCNC(=O)c2ccc(Br)o2)sc2nc(-c3ccc(F)cc3)nn12	10	x	x	x	x	x
CCOC(=O)N1CCN(C(=O)c2ccc3c(=O)n(-c4ccc(OC)cc4)c(=S)[nH]c3c2)CC1	-2	-1%	-2%	-7%	-2	1%
COc1cc(/C=C2\CCC/C(=C\c3ccc(O)c(OC)c3)C2=O)ccc1O	-7	-6%	u	u	13	0%
CC(C)c1ccc(CN(C(=O)c2ccco2)C2CCS(=O)(=O)C2)cc1 (stereo not given)	10	0%	0%	-1%	-9	1%
O=C(CCN1CCN(c2ccccc2F)CC1)Nc1cccc(F)c1	15	-2%	-1%	9%	-63*	-1%
CN(C)CCCN(C(=O)c1cccs1)c1nc(-c2ccccc2)cs1	-37	-8%	-1%	-14%	-53*	-2%
COCCNC(=O)CN1C(=O)NC2(CCCc3cc(OC)ccc32)C1=O (stereo not given)	-1	-5%	1%	-2%	7	-2%
Cc1ccc(NC(=O)Cn2nnc(C(=O)Nc3ccc(C)c(C)c3)c2N)cc1	-7	-2%	0%	2%	-66*	-17%
COc1ccccc1NS(=O)(=O)c1ccc(OC)c([N+](=O)[O-])c1	-4	0%	-2%	2%	-18	1%
O=C(CN1CCc2ccccc2C1)Nc1ccccc1N1CCCCCC1	-43	2%	0%	4%	-54*	-2%
Cc1ccc(Cl)c(NC(=O)Nc2csc3c2CCCC3)c1	-18	x	x	x	x	x
O=C1Cc2ccccc2Sc2cc(OCCCN3CCCCC3)ccc21	-6	0%	3%	8%	-53*	-11%
CN(C(=O)c1cccc(NC(=O)Cc2cccc([N+](=O)[O-])c2)c1)C1CCC1	14	x	0%	-10%	11	0%
COc1ccc(Cn2c(=O)[nH]c3cc(C(=O)Nc4ccc(N5CCN(C)CC5)cc4)ccc32)cc1	2	-1%	4%	1%	12	-2%
COc1ccc(C(=O)CCN2CCN(c3ccccc3OC)CC2)cc1	-21	-1%	-1%	-2%	-83*	-5%
CNCCCN1c2ccccc2CCc2ccccc21	-82	-3%	-4%	-4%	-75*	-1%[15.4 µM]
Clc1ccccc1CN1CCN(CCCc2ccccc2)CC1	-20	-1%	-1%	13%	-79*	-2%
SMILES	DRD3 agonist	TSG101-PTAP inh	Rango-impB inh	Rango release inh	D3 antag	Mm-Cpn inhibitor
CC(C)Cn1cc(NC(=O)NCc2cccc(Cl)c2)c2ccccc2c1=O	-8	x	x	x	x	x
Cc1ccc(Cc2c(C3CCCCC3)nc3ccc(Cl)cn23)cc1	2	x	x	x	21	x
O=C(NC1CCN(Cc2ccccc2)CC1)c1cccc(OC(F)F)c1	-9	2%	-2%	-1%	-55*	0%
CCn1cc([N+](=O)[O-])c(C(=O)N2CCN(C(=O)c3ccco3)CC2)n1	1	-5%	0%	-23%	12	-2%
CCCCN(C)CCC(=O)Nc1ccc2c(c1)CCC2	-15	-3%	-1%	1%	-57*	2%
O=C1C(Cl)=C(NCCN2CCCCC2)C(=O)c2ccccc21	-22	2%	0%	9%	-63*	-2%
NC(=O)C1(N2CCCCC2)CCN(C(=O)Nc2ccc(F)cc2F)CC1	-10	x	x	x	x	x
CCc1ccc(N2CCN(CCNC(=O)Nc3ccccc3)CC2)cc1	-16	-7%	4%	2%	-72*	0%
OCCNCCSc1ccc(Cl)cc1	-4	-2%	u	-11%	2	u
CC(C)(C)c1nnc(NS(=O)(=O)c2ccccc2)s1	-13	x	x	x	x	x
CCc1cccc(NC(=O)Cn2c3[n+](c4ccc(C(F)(F)F)cc42)CCCCC3)c1	-10	-4%	0%	-2%	5	0%
O=C(NC1CCCCC1)c1ccc2c(c1)OCCO2	-12	-4%	5%	-3%	-12	-1%
COc1cc(CN2CCCC(C(=O)N3CCc4ccccc4C3)C2)cc(OC)c1OC (stereo not given)	-17	0%	0%	1%	-70*	-1%
COc1cc(/C=C/C(=O)OCC(=O)NC(=O)NC23CC4CC(CC(C4)C2)C3)ccc1OCC#N	-7	-3%	5%	-15%	-53*	1%
COc1ccc(C(CNC(=O)c2oc3ccc(Cl)cc3c2C)N2CCCCC2)cc1 (stereo not given)	-18	5%	6%	20%	-103*	3%
O=C(O)CSc1cc(NS(=O)(=O)c2ccc(Cl)cc2)c2ccccc2c1O	-12	-7%	-1%	-9%	0	-29%
CCN(c1cccc(C)c1)S(=O)(=O)c1cc2c(cc1C)n(C)c(=O)c(=O)n2C	14	x	x	x	x	x
CN1CCCN(C2C3CC4CC(C3)CC2C4)CC1 (stereo not given)	-4	-1%	-2%	0%	-92*	-1%
COc1ccc(C2=CC(c3ccc(C)cc3)n3nnnc3N2)cc1 (stereo not given)	32*	-13%	u	u	-18	-6%
CCOC(=O)N1CCN(C(=O)c2ccc(-n3c(=S)[nH]c4ccccc4c3=O)cc2)CC1	42*	-2%	6%	-5%	13	-15%
